Bioassay records deposited in PubChem by National Center for Advancing Translational Sciences (NCATS).
CHX counter = counter-screen hit for Shiga toxin inhibitors, cycloheximide | cell reporter, cycloheximide protein synthesis inhibition counterscreen | max response, % | actives 12% (n = 300,000) | AID 2314; in the data active means max response mostly above about 13%, no sharp cut-off; inactive means mostly below about 14%; further: read at 38.3 µM for the half of the compounds with a filed dose
Sm TGR inh = blocks Schistosoma mansoni thioredoxin glutathione reductase; Q962Y6; purified TGR, DTNB reduction, TNB absorbance 405 nm; Potency, µM (series often up to 114 µM), most hits filed as inhibitors; actives 3% (n = 360,000); AID 485364; further: nearly all actives have a fitted effect of over 60% in size
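Kinetic colorimetric format: TGR-catalysed, NADPH-driven DTNB reduction monitored via TNB absorbance. Enzyme dispensed at 20 nM; compound exposure 15 min at room temperature before reaction start.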
Pf growth 48h = P. falciparum growth inhibition at 48 hours (one generation). actives 5.9% (n = 310,000). Potency, µM (titrated, usually from 28.7 µM), actives largely listed as inhibitors. P. falciparum luciferase growth in erythrocytes, 48 h. AID 504832
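Cell-based growth assay: transgenic P. falciparum expressing firefly luciferase, cultured in red cells within RPMI 1640 containing 0.5% w/v Albumax, 24 mM bicarbonate and gentamycin. A drop in luciferase activity indicates inhibition.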
Shiga inhibitor = Shiga toxin inhibition; actives 9.2% (n = 290,000); Vero cells, Shiga toxin protein synthesis inhibition reporter; inhibition, % at 38.7 µM; AID 2315; in the data active means inhibition mostly above about 28%, no sharp cut-off; inactive means mostly below about 43%
NS1 function inh = inhibitors of influenza NS1 protein function; actives 0.4% (n = 270,000); Potency, µM (top dose mostly 46.1 µM); calls by dose curve; further: actives are rising curves; nearly all actives have a fitted effect of over 50% in size
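Growth recovery, yeast-based: influenza A NS1 expressed in S. cerevisiae causes slow growth, and suppressors are detected by OD600. The parent strain without NS1 is used as positive control.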
Pf growth 96h = P. falciparum growth inhibition at 96 hour, primary screen for plastid delayed-death inhibitors. AID 504834. Potency, µM (doses to about 28.7 µM), actives largely listed as inhibitors. actives 6.9% (n = 320,000). P. falciparum luciferase reporter growth, 96 h
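Compounds incubated with erythrocytes infected by luciferase-expressing P. falciparum (2% hematocrit, 0.05% parasitemia final) for 96 hours, 37 C in 5% CO2. Growth inhibition scored as decreased luciferase luminescence.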
Numbers stand for hits; n = inactive; u = inconclusive; x = no result shown. This is a sample that favours compounds with a hit; in the whole collection about 21% have one here. Unless noted, the call rests on the fitted dose curve; in most records, active means well fitted curve in the direction sought with a large enough effect; inconclusive means small, poorly fitted or top-dose-only effect, or another doubt; inactive means no such curve, though single readings can be large; an effect the other way counts as inactive or inconclusive.

SMILES	CHX counter	Sm TGR inh	Pf growth 48h	Shiga inhibitor	NS1 function inh	Pf growth 96h
COC(=O)N1C(=O)[C@](c2ccccc2)(C2CCCC2)N1C(=O)OC	19	20µM	n	n	n	n
O=[N+]([O-])c1cccc(-c2ccc(/C=N/NC(=S)NCc3ccco3)o2)c1	n	n	u	n	n	n
CC(=O)Nc1ccc2nc(NC(=O)c3ccc([N+](=O)[O-])s3)sc2c1	n	n	u	n	n	n
CC1(C)O[C@@H]2[C@H](O1)[C@@H](CO)O[C@H]2n1cnc2c(N)ncnc21	x	n	n	x	x	n
O=C(CCC1CCCCC1)Nc1ccccc1O	39	n	n	107	n	x
COc1ccc2cc1Oc1ccc(cc1)CC1c3c(cc(OC)c4c3Oc3cc5c(cc3O4)CCNC5C2)CCN1C (stereo not drawn)	n	n	0.52µM	n	n	0.33µM
CCc1ccccc1Nc1cc(C(=O)NCc2ccc(C)cc2)c2ccccc2n1	x	n	x	x	x	x
Cc1cccc(-n2cnc3cc(C(=O)N4CCc5ccccc54)ccc32)c1	n	n	n	n	n	n
CCn1cc(C(=O)O)c(=O)c2cc(F)c(N3CCN[C@@H](C)C3)c(F)c21	x	x	n	x	x	u
O=C(CN1CCN(c2ccc(F)cc2)CC1)NCc1ccc(Cl)cc1	n	n	n	n	n	n
CC(=O)c1cccc(OCc2cc(C(=O)NC3CCN(Cc4ccccc4)CC3)no2)c1	n	n	n	n	n	11.7µM
COC(=O)c1[nH]c2cc(C)ccc2c1NC(=O)CN1CCN(C(=O)c2ccco2)CC1	n	u	u	n	n	3.3µM
O=C(NCc1ccc(Cl)cc1)C(=O)NCC1OCCN1C(=O)c1cccs1 (stereo not drawn)	n	n	n	n	n	n
CCN1CCN(c2ccc([N+](=O)[O-])c(Sc3nc4ccccc4[nH]3)c2)CC1	n	n	u	n	n	2.62µM
CC(C)OCCCNC(=O)CCCn1c(SCC(=O)c2ccc(Br)cc2)nc2c(sc3ccccc32)c1=O	x	n	x	x	x	x
Nc1ccc(C(=O)N/N=C2\CCCc3c2[nH]c2ccccc32)cc1	25	n	u	n	n	u
O=C(COc1ccc2c(c1)OCO2)NC12CC3CC(CC(C3)C1)C2	17	n	u	44	n	n
CC(=NC1CCCC1)c1c(C)[nH]n(-c2nc3ccccc3s2)c1=O	40	n	n	75	n	n
Cc1cc(CN2CCC(N3CCC(C(=O)NC4CC4)CC3)CC2)cc(C)c1O	n	44.7µM	u	n	n	n
Cc1c(C(=O)NCCc2ccccc2)oc2ccccc12	29.4	n	n	75.0	n	n
Oc1ccc(Cl)cc1CNc1ccccn1	15	n	u	n	n	10µM
Nc1c(C(O)(C(F)(F)F)C(F)(F)F)ccc2ccccc12	n	39.8µM	u	n	n	x
CCN(CC)C(=O)c1cc(-c2ccc(Cl)cc2)on1	x	n	x	x	x	x
O=C(COc1ccccc1[N+](=O)[O-])NCc1cccnc1	n	n	n	n	n	n
COc1ccc(C/C(C)=N/NS(=O)(=O)c2ccc(Br)cc2)cc1	n	22µM	n	n	x	u
SMILES	CHX counter	Sm TGR inh	Pf growth 48h	Shiga inhibitor	NS1 function inh	Pf growth 96h
Cc1ccc(N(CN2C(=O)c3ccccc3C2=O)C(=O)c2ccc([N+](=O)[O-])cc2[N+](=O)[O-])cc1	n	n	n	n	n	3.7µM
CC(C)CC(=O)Nc1ccc(-c2cn3cccnc3n2)cc1	29.0	n	n	87.9	n	n
O=[N+]([O-])c1cccc(-c2ccc(/C=N/NC(=S)Nc3ccccc3)o2)c1	14	n	u	n	n	n
CCOC(=O)c1cc(-c2ccccc2)nc2nc(N(CC)CC)sc12	n	n	9.28µM	n	n	11.7µM
CC1Cc2cc(S(=O)(=O)NCc3ccc(F)cc3)ccc2N1C(=O)C1CCC1 (stereo not drawn)	x	n	x	x	x	x
CCOC(=O)C1=C(COC(=O)COc2ccccc2C(C)C)NC(=O)NC1C (stereo not drawn)	x	n	n	x	x	n
CN=C1S/C(=C\c2ccc(Cl)cc2)C(=O)N1C	n	n	n	n	n	n
CC(C)Cn1c(/C=C/c2ccc(F)cc2)nc2ccccc21	x	n	x	x	x	x
CNC(=O)C(=O)Nc1ccc2c(c1)N(S(=O)(=O)c1cccs1)CCC2	x	n	n	x	x	n
CSc1nc(N)n2nc(C(C)(C)C)cc2n1	15	n	n	n	n	n
Cc1cc(C)n(-c2nc3ccccc3s2)n1	56.4	n	n	108.9	n	n
COc1ccc(-n2nc3cc(N)c(Br)cc3n2)cc1	30	n	n	x	n	u
CCCCC(=O)OC1=C(C(=O)c2ccccc2)N(CCC)S(=O)(=O)c2ccccc21	x	n	x	x	x	x
C[C@H](C[C@H](N)C(=O)O)C(=O)O	n	x	x	n	x	x
C[C@@H](C(=O)N[C@H](C(=O)O)c1ccccc1)n1nnc2ccccc2c1=O	n	n	n	n	n	n
N#C/C(=C(/O)c1ccc([N+](=O)[O-])s1)c1nc2ccccc2[nH]1	n	n	n	n	n	u
CC1=NN(C(=O)CCc2ccc3c(c2)OCO3)C(O)(C(F)(F)F)C1 (stereo not drawn)	n	x	n	n	n	u
OCCNc1nc(Nc2ccc(Br)cc2)nc2ccccc12	n	n	0.93µM	n	x	u
O=C1c2ccccc2C(=O)c2c1cccc2N1CCCC1	43	n	n	56	n	n
Oc1c(C(Nc2ccccn2)c2ccccc2F)ccc2cccnc12 (stereo not drawn)	n	2µM	x	n	x	x
Cc1ccc(NC(=O)CCC(=O)NNC(=O)COc2ccc([N+](=O)[O-])cc2)c(C)c1	n	n	n	n	n	n
O=[N+]([O-])c1nn(-c2ccc(Cl)cc2)n(O)c1=NCc1ccccc1Cl	35.0	n	n	73.9	n	n
COc1ccc(-c2nnc(SCC(=O)NCc3ccccc3)nc2-c2ccc(OC)c(OC)c2)cc1OC	x	n	x	x	x	x
Cc1ccc(-c2cc(NC(=O)C(C)Oc3ccc(C)c(C)c3)on2)cc1 (stereo not drawn)	x	n	x	x	x	x
Cc1ccccc1CN1C(=O)c2ccccc2Sc2ccc(C(=O)NCCN3CCOCC3)cc21	n	n	8.3µM	n	n	u
SMILES	CHX counter	Sm TGR inh	Pf growth 48h	Shiga inhibitor	NS1 function inh	Pf growth 96h
CCN(CC)C(=O)c1ccc2c(c1[N+](=O)[O-])C(=O)c1ccccc1C2=O	n	n	n	n	n	u
C/C(=N/Nc1nc(C)c(C)s1)c1cccc([N+](=O)[O-])c1	30	u	u	30	n	u
C[C@H](NC(=O)N1CCn2c1nc1ccccc12)C(=O)NCc1ccc2c(c1)OCO2	n	n	n	n	n	n
CCC(c1nc2ccccc2c(=O)n1-c1nc2ccccc2s1)N1C(=O)c2ccccc2C1=O (stereo not drawn)	n	n	n	n	n	u
CCOC(=O)c1ccccc1NC(=O)C1CCCO1 (stereo not drawn)	n	n	n	n	n	n
CCNc1nc(NCC)nc(SCCOc2ccc(C)cc2)n1	n	n	u	n	n	u
